Data reported in ChEMBL document CHEMBL3433997, “St. Jude Leishmania screening dataset” (2016).

Assays:
Format in all cases: functional
[1] = biological target: Solute carrier family 2, facilitated glucose transporter member 1 (Homo sapiens) (UniProt P11166); test: ST_JUDE_LEISH: Cytotoxicity at 2uM final concentration against transgenic Leishmania Mexicana promastigotes LmGLUT1 that are glucose transport deficient and complemented with the human glucose transporter GLUT1. Activity is measured by DNA content using SYBR green in vitro
Sequence of Solute carrier family 2, facilitated glucose transporter member 1 (Homo sapiens) (P11166 whole entry): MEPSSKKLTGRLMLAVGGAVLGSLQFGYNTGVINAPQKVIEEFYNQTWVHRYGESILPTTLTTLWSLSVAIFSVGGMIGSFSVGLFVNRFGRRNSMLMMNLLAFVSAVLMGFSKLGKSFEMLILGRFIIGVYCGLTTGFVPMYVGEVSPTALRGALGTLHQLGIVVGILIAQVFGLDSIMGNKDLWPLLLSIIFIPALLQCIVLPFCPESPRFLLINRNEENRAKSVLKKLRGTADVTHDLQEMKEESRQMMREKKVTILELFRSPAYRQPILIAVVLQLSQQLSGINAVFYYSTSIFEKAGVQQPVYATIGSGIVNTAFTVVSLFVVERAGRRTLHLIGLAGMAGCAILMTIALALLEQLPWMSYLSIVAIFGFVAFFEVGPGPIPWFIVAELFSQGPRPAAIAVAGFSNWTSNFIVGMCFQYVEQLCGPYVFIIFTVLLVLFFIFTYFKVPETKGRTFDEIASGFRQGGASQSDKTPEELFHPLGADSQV

[2] = biological target: Hexose transporter 1 (Plasmodium falciparum) (UniProt O97467); test: ST_JUDE_LEISH: Cytotoxicity at 2uM final concentration against transgenic Leishmania Mexicana promastigotes LmPfHT that are glucose transport deficient and complemented with the Plasmodium falciparum hexose transporter. Activity is measured by DNA content using SYBR green in vitro
[3] = biological target: Glucose transporter (Leishmania mexicana) (UniProt O61059); test: ST_JUDE_LEISH: Cytotoxicity at 2uM final concentration against transgenic Leishmania Mexicana promastigotes LmGT2 that are glucose transport deficient and complemented with the L. Mexicana glucose transporter 2. Activity is measured by DNA content using SYBR green in vitro

Row | Compound | inhibition [1] [%] | inhibition [2] [%] | inhibition [3] [%]
1 | O=C(N[C@H]1CCN(Cc2ccc(OCCN3CCNCC3)c3ccccc23)C1)c1ccc(Cl)c(Cl)c1 | 1.1 | 4.37 | 2.91
2 | OCCN1CCN(Cc2ccc(-c3cccc(-c4nc5ccccc5[nH]4)c3)cc2)CC1 | -1.4 | -2.88 | -1.5
3 | CCCCCCCCCn1c(NCc2cc(Cl)ccc2O)nc2ccccc21 | 2.6 | 1.33 | 0.42
4 | CC(C)(C)c1nn(-c2ccccc2)c2[nH]c(=O)c(CNC3CCCCC3)cc12 | 1.69 | 1.5 | 2.72
5 | CC(C)c1ccc(OCC(O)CN(C)C(C)C(O)c2ccccc2)c(Br)c1 (stereo unspecified) | 5.55 | 12.5 | 10.4
6 | COc1ccc(F)cc1-c1ccccc1CNC(=O)CN(C)S(=O)(=O)c1cc(C)cc(Cl)c1C | 1.17 | 1.94 | 0.93
7 | COc1ccc(C(=O)CCC(=O)N(Cc2ccc(-c3ccc(CNCCc4ccc(S(C)(=O)=O)cc4)cn3)cc2)C2CCN(Cc3ccccc3)CC2)cc1F | 4.03 | 5.85 | 2.72
8 | CN(C)CCN(C)Cc1cccc(-c2ccc3c(Nc4ccc(F)cc4Cl)ccnc3c2)c1 | 1.88 | 4.55 | 12.7
9 | Oc1cc(NC[C@@H]2CCC[C@@H]2NCc2ccc(Cl)c(Cl)c2)nc2ccccc12 | 9.21 | 8.79 | 7.45
10 | O=C(Nc1cccc(-c2cc(-c3c(Cl)cccc3Cl)no2)c1)c1cnc2ccccc2c1 | 11.8 | 9.35 | 6.2
11 | O=C(NC1CC1)c1ccc(Cn2c(SCc3cccc(Cl)c3)nc3ccccc3c2=O)cc1 | 0.42 | -0.54 | -1.07
12 | COc1cc2nc(N3CCC(CNC(=O)c4cccc5cccnc45)CC3)nc(N)c2cc1OC | 5.61 | 4.14 | 3.91
